Among all 5,500 compounds or so, about 2,000 (36%) were called active. Another 18% or so got no clear call; they are omitted. Cut-off read from the data, not from the text of the source: active = normalized growth mostly below about 0.91 (no sharp cut-off); inconclusive = no clear call, values can overlap the other calls; inactive = mostly above about 0.92. The list shows a part of the results.
Assay: chemical genetic growth profiling, strain panel (AID 1159580);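 note: tested at 20 µM; growth read once vehicle control cultures reached saturation at 30 °C; 1 = growth at the plate median or of vehicle wells; lower values mean less growth of the strain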
Conditions: S. cerevisiae deletion strains, growth OD

Measured: normalized growth

NC(C(=O)O)c1cc(=O)[nH]o1 (centres undefined)
inactive: locus YAL013W, strain DEP1, hits give low values 1.02 | locus YAL040C, strain CLN3, hits give low values 1.01 | locus YCL061C, strain MRC1 (second series), hits give low values 1 | locus YDR150W, strain NUM1, hits give low values 1 | locus YDR363W, strain ESC2, hits give low values 1.04 | locus YER002W, strain NOP16, hits give low values 1.01 | locus YGR229C, strain SMI1, hits give low values 1.04 | locus YMR263W, strain SAP30, hits give low values 1 | locus YMR307W, strain GAS1, hits give low values 1.01 | locus YNL153C, strain GIM3, hits give low values 1.04 | locus YNL175C, strain NOP13, hits give low values 1.02 | locus YNL197C, strain WHI3, hits give low values 0.999 | locus YNL224C, strain SQS1, hits give low values 0.996 | locus YOR083W, strain WHI5 (second series), hits give low values 1.01

Source: PubChem BioAssay AID1159580 (chemical genetic matrix, 2015)
